In PubChem BioAssay (EPA / NIEHS):
Where “and” joins values, the source holds several entries; their conditions need not be identical. Equal entries are not always repeated. Records with an inconclusive call do not appear. Some structures have more than one record in an assay (separate samples or runs), and their calls can disagree. Calls of active or inactive are those of the source. The calls were made as follows: active = hit-call score of the fitted dose curve at least 0.9, where 1 is the maximum; inconclusive = response in the unintended direction; inactive = score below 0.9.

Key:
[1] = TOX21_p53_BLA_p2_viability: Viability Assessment in the Tox21 HCT-116 p53 Agonism Beta-lactamase Assay, Phase 2 (AID 2283591);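 also: compound exposure lasted 16 h at 37 °C; actives lower the ATP signal meaning cytotoxicity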
Outline: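 Cytotoxicity readout: CellTiter-Glo ATP luminescence, 30 min at room temperature, after the beta-lactamase read. Cells were HCT116 exposed 16 h at 37C to compounds pin-transferred at 217-fold dilution from DMSO stocks.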

[2] = TOX21_p53_BLA_p5_viability: Viability Assessment in the Tox21 HCT-116 p53 Agonism Beta-lactamase Assay, Phase 5 (AID 2283600)
Outline: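 After the 460/530 nm beta-lactamase measurement, the wells received an ATP-detection luciferase reagent; signal was read 30 min later at RT. Compound treatment lasted 16 h on cells pre-incubated 5 h post-seeding.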

[3] = biological target: Cellular tumor antigen p53 (Homo sapiens) (UniProt P04637); assay: TOX21_p53_BLA_p5_ratio: Tox21 HCT-116 p53 Agonism Beta-lactamase Assay, Ratio, Phase 5 (AID 2283599)
Chain of Cellular tumor antigen p53 (Homo sapiens) (P04637 whole entry, looked up): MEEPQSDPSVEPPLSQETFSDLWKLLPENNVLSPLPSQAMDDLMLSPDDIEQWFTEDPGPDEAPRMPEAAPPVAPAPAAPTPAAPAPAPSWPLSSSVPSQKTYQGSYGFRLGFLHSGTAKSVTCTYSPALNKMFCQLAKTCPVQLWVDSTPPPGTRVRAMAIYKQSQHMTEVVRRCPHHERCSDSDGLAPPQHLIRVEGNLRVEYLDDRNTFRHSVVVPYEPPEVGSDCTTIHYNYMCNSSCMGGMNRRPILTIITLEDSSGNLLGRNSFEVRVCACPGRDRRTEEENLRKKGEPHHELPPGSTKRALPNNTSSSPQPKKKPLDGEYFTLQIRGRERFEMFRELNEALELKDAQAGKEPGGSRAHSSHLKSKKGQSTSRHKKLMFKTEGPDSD
Outline: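 Beta-lactamase reporter ratio (blue 460 nm over green 530 nm, 405 nm excitation) after 2 h CCF4-AM loading, in HCT-116 cells exposed 16 h at 37 C to compounds pinned at 217-fold dilution. Increases relative to DMSO baseline scored.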

[4] = biological target: Cellular tumor antigen p53 (Homo sapiens) (UniProt P04637); assay: TOX21_p53_BLA_p4_ratio: Tox21 HCT-116 p53 Agonism Beta-lactamase Assay, Ratio, Phase 4 (AID 2283601)
Outline: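 Signal is the blue/green (460nm/530nm) ratio of cleaved versus uncleaved CCF4-AM substrate, read after 2 h substrate loading. Cells were HCT116 carrying the p53-responsive beta-lactamase reporter, dosed 16 h at 37C, 5% CO2; CellTiter-Glo measured in parallel.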

[5] = biological target: Cellular tumor antigen p53 (Homo sapiens) (UniProt P04637); assay: TOX21_p53_BLA_p2_ratio: Tox21 HCT-116 p53 Agonism Beta-lactamase Assay, Ratio, Phase 2 (AID 2283592)
Outline: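 Gain-of-signal p53 agonism was scored from the beta-lactamase FRET ratio (460/530 nm, 405 nm excitation) in HCT116 cells treated 16 h at 37C, 5% CO2, with DMSO serving as negative control and baseline.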

[6] = TOX21_p53_BLA_p3_viability: Viability Assessment in the Tox21 HCT-116 p53 Agonism Beta-lactamase Assay, Phase 3 (AID 2283593);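 also: cells exposed to compound for 16 h before reading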
Outline: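 Cellular ATP was quantified by CellTiter-Glo luminescence, read after 30 min at room temperature. Beforehand, HCT116 cells (4000/well) received compound 5 h post-seeding, 217-fold diluted from DMSO, then incubated 16 h at 37C.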

[7] = biological target: Cellular tumor antigen p53 (Homo sapiens) (UniProt P04637); assay: TOX21_p53_BLA_p3_ratio: Tox21 HCT-116 p53 Agonism Beta-lactamase Assay, Ratio, Phase 3 (AID 2283596)
Outline: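 HCT116 p53-bla cells (4000/well) given compound in DMSO (217-fold dilution) after 5 h, incubated 16 h at 37C. CCF4-AM substrate 2 h at room temperature; 460/530 nm emission ratio, gain fitted against DMSO.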

[8] = TOX21_p53_BLA_p4_viability: Viability Assessment in the Tox21 HCT-116 p53 Agonism Beta-lactamase Assay, Phase 4 (AID 2283597);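 also: hits lower the luminescence signal meaning cytotoxicity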
Outline: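 Following a 16 h exposure at 37C, the treated HCT116 wells were first read for the FRET ratio. They were then lysed with CellTiter-Glo, and ATP luminescence was recorded after 30 min at room temperature.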

Measured: AC50

CC(C)CC(O)CC(C)C
inactive: [1] | [2]

C[C@@H](CN(C)C)CN1c2ccccc2Sc2ccccc21
inactive: [1] | [3] | [4]

CC(O)Cn1cnc2c1c(=O)n(C)c(=O)n2C (stereo unspecified)
inactive: [1] | [4]

CC[N+](C)(CC)CCOC(=O)C(O)(c1ccccc1)C1CCCCC1 (stereo unspecified)
inactive: [1] | [2]

OC[C@H]1O[C@@H](O[C@@H]2[C@@H](CO)O[C@](O)(CO)[C@H]2O)[C@H](O)[C@@H](O)[C@H]1O
inactive: [1] | [3] | [2] | [4]

CSc1ccc(C(=O)c2[nH]c(=O)[nH]c2C)cc1
inactive: [1] | [3] | [2] | [4]

C[C@H](N)[C@H](O)c1cccc(O)c1
inactive: [5] | [6]

CCCCCCCC/C=C\CCCCCCCCCCCC(=O)O
inactive: [1] | [3] | [4]

CCOC(=O)CC(C)=O
inactive: [1] | [2]

c1ccsc1
inactive: [5]

COC(=O)C[C@](O)(CCCC(C)(C)O)C(=O)O[C@@H]1C(OC)=CC23CCCN2CCc2cc4c(cc2[C@H]13)OCO4 (stereo partly specified)
inactive: [5] | [6] | [3] | [2]
active: [5] 0.0202 µM | [7] 45.4 nM and 43.1 nM | [8] 0.014 µM | [3] 0.0379 µM

CC(=O)O[C@H]1C[C@@H]2CC[C@@H]3[C@H](CC[C@@]4(C)[C@H]3C[C@H](N3CC[N+](C)(C)CC3)[C@@H]4OC(C)=O)[C@@]2(C)C[C@@H]1N1CC[N+](C)(C)CC1
inactive: [1] | [2] | [4]

O=C1NCCN1
inactive: [5] | [6] | [7] | [8]

CC(C)(C)C1(O)CCN2CC3c4ccccc4CCc4cccc(c43)C2C1 (stereo unspecified)
inactive: [5]

C=C(C)C(=O)OC(C)C
inactive: [5] | [6]

CC(=O)Nc1ccc(OC(C)=O)cc1
inactive: [1] | [3] | [2] | [4]

C[Si](C)(C)Cl
inactive: [1] | [4]

CC1=C(C/C=C(\C)CCC[C@H](C)CCC[C@H](C)CCCC(C)C)C(=O)c2ccccc2C1=O
inactive: [1] | [4]

CCc1ccc(C)cc1
inactive: [1] | [2]

CCCCC(=O)N(C)C
inactive: [1] | [3] | [4]

O=C(O)c1ccc(Cl)cc1Cl
inactive: [1] | [3] | [4]

C=CC(=O)OCC[N+](C)(C)C
inactive: [5]

COc1ccc(C=CC(=O)OCCC(C)C)cc1
inactive: [5] | [6] | [7] | [8]

O=[N+]([O-])c1ccc(/C=N\O)o1
inactive: [1] | [3] | [4]

Oc1ccc(-c2ccc(O)cc2)cc1
inactive: [1] | [3] | [2]
active: [4] 46.8 µM

COc1ccc2c(=O)c(C)c(-c3ccccc3)oc2c1CN(C)C
inactive: [5] | [6] | [7] | [8] | [3]

CCCCCCCCCCCCCCN(C)C
inactive: [5] | [6] | [7] | [8] | [3]

CC(N)C12CC3CC(CC(C3)C1)C2 (stereo unspecified)
not listed: [1]
inactive: all other assays above

NCC[C@H](O)C(=O)N[C@@H]1C[C@H](N)[C@@H](O[C@H]2O[C@H](CN)[C@@H](O)[C@H](O)[C@H]2O)[C@H](O)[C@H]1O[C@H]1O[C@H](CO)[C@@H](O)[C@H](N)[C@H]1O
not listed: [1] | [4]
inactive: all other assays above

CC(=O)O[C@H]1C(=O)[C@@]2(C)[C@H]([C@H](OC(=O)c3ccccc3)[C@]3(O)C[C@H](OC(=O)[C@H](O)[C@@H](NC(=O)c4ccccc4)c4ccccc4)C(C)=C1C3(C)C)[C@]1(OC(C)=O)CO[C@@H]1C[C@@H]2O
active: [5] 0.179 µM | [7] 8.26 nM | [3] 4.57 µM | [4] 0.00702 µM
inactive: [6] | [8] | [2]

O=[N+]([O-])c1cccc(S(=O)(=O)O)c1
not listed: [1]
inactive: all other assays above

Cc1ccc(O)c2ncccc12
not listed: [1]
inactive: all other assays above

C=C1/C(=C\C=C2/CCC[C@]3(C)[C@@H]([C@H](C)OCCC(C)(C)O)CC[C@@H]23)C[C@@H](O)C[C@@H]1O
active: [5] 12.7 µM | [7] 14300 nM | [3] 13.5 µM
inactive: [6] | [8] | [2]

COc1ccc(-c2noc(CC(=O)O)c2-c2ccc(OC)cc2)cc1
not listed: [1]
inactive: all other assays above

NCCc1ccc(O)c(O)c1
not listed: [1] | [4]
inactive: all other assays above

NC(=O)c1cccc([N+](=O)[O-])c1
not listed: [1] | [4]
inactive: all other assays above

[O-][n+]1cccc(CO)c1
inactive: [5] | [6] | [7] | [8] | [3]

Cc1c(N)cccc1Cl
not listed: [1] | [4]
inactive: all other assays above

CC1=NS(=O)(=O)c2cc(Cl)ccc2N1
inactive: [5] | [6] | [7] | [8] | [3]

CC(C)COC(=O)c1ccc(O)cc1
not listed: [1]
inactive: all other assays above

O=C(Cn1cnnn1)N[C@@H]1C(=O)N2C(C(=O)O)=C(CSc3nncs3)CS[C@H]12
not listed: [1] | [4]
inactive: all other assays above

Cc1cc(S(=O)(=O)O)c(N)cc1Cl
not listed: [1]
inactive: all other assays above

CCCCN1CCCC[C@H]1C(=O)Nc1c(C)cccc1C
not listed: [1] | [4]
inactive: all other assays above

Nc1ccn([C@@H]2O[C@H](CO)[C@@H](O)C2(F)F)c(=O)n1
active: [5] 0.176 µM | [7] 181 nM | [3] 0.26 µM | [4] 0.188 µM
inactive: [6] | [8] | [2]

CC1(C)[C@@H]2CC[C@@]1(C)[C@H](OC(=O)CSC#N)C2
inactive: [5] | [6] | [7] | [8] | [3]

CCC1OC(=O)C[C@@H](O)[C@H](C)[C@@H](O[C@@H]2O[C@H](C)C[C@H](N(C)C)[C@H]2O)[C@@H](CC=O)C[C@@H](C)C(=O)/C=C/[C@]2(C)OC2C1C (stereo partly specified)
active: [3] 35 µM | [4] 27.1 µM
inactive: [5] | [6] | [7] | [8] | [3] | [4]

CC(=O)N(CC(O)CO)c1c(I)c(C(=O)NCC(O)CO)c(I)c(C(=O)NCC(O)CO)c1I (stereo unspecified)
inactive: [5] | [6] | [7] | [8]

COc1ccc2cc(CCC(C)=O)ccc2c1
not listed: [1] | [4]
inactive: all other assays above

CCCCOC(=O)c1ccc(N)cc1
not listed: [1]
inactive: all other assays above

O=C(O)CN1C(=O)c2cccc3cccc(c23)C1=O
inactive: [5] | [6] | [7] | [8] | [3]

CCCCNC1CC(C)(C)NC(C)(C)C1
inactive: [5] | [6] | [7] | [8] | [3]

O=C(Cl)c1cc(Cl)cc(Cl)c1
not listed: [1] | [4]
inactive: all other assays above

C[C@H](O)[C@H](O)[C@H]1CNc2nc(N)[nH]c(=O)c2N1
not listed: [1] | [4]
inactive: all other assays above
